Measurements taken from PubChem BioAssay (NCI).
Compounds without any hit were thinned out: in the full panel of roughly 83,000, 20% have a hit.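 For each line, cells grew in 96-well plates with the test compound present at a single concentration for 48 hours.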 Calls of active or inactive are those of the source. How the source made its calls: active means growth percent below 10; inactive means the rest.

Test system: UACC-257 melanoma
Assay: NCI-60 one-dose screen, 48 h (100 = growth as untreated, 0 = no growth, -100 = all killed)
Conditions: 10 µM unless noted

Row | SMILES | growth
1 | CCOc1ccccc1/C=N\Nc1ccc(S(=O)(=O)c2ccc(N/N=C/c3ccccc3OCC)cc2)cc1 | 100% (inactive)
2 | Nc1ccc(Cl)c([N+](=O)[O-])c1 | 95.1% (inactive)
3 | Oc1ccc(N=Nc2nccs2)c(O)c1 | 99.5% (inactive)
4 | O=C(N[C@@H]1CCCc2ccccc21)[C@H](CCC(=O)N1CCN(C2CCCCC2)CC1)N1C(=O)[C@@H](N2C(=O)OC[C@@H]2c2ccccc2)[C@H]1/C=C/c1ccccc1 | 10.7% (inactive)
5 | Cc1ccc(NC(=S)/N=c2/n(-c3ccccc3)nc3n2CCN3C2=NCCN2)cc1 | 109% (inactive)
6 | CCCCC1COc2cccc3c2N1C=C/C3=C\C(=O)n1ccc2ccccc21 (stereo not drawn) | 85.6% (inactive)
7 | COc1cc(C)cc2oc3oc(=O)c(-c4nc5ccccc5s4)cc3c(=O)c12 | 109% (inactive)
8 | O=C(Nc1ccccc1)Nc1ccc(C(=O)/C=C/c2ccc(N3CCCC3)cc2)cc1 | 51.4% (inactive)
9 | COc1cc(C)cc2oc3oc(=N)c(C(=O)c4ccccc4)cc3c(=O)c12 | 111% (inactive)
10 | CC[C@]12C=CCN3CC[C@@]4(c5ccc(OC)cc5N(C)[C@H]4[C@@](O)(C(=O)OC)[C@@H]1OC(=O)CCC(=O)N[C@H](Cc1c[nH]c4ccccc14)C(=O)OC)[C@@H]32 | -29.2% [100 µM] (active)
11 | CC(=O)OC[C@]12CC[C@@H]([C@@H](C)C(N)=O)[C@@H]1[C@H]1CC[C@@H]3[C@@]4(C)CC[C@H](OC(C)=O)C(C)(C)[C@@H]4CC[C@@]3(C)[C@]1(C)CC2 | -46.2% [100 µM] (active)
12 | O=c1c2c3c(sc2n2cnnc2n1Cc1ccccc1)CCCC3 | 131% (inactive)
13 | COc1cc2c(c(OC)c1)C1c3cc(OC)ccc3NC(=O)N1CC2 (stereo not drawn) | 90.8% (inactive)
14 | O=c1cc(-c2ccccc2)oc2cc(OCc3cn(Cc4ccc(F)cc4)nn3)cc(O)c12 | 86.3% [100 µM] (inactive)
15 | CCN(CC)c1ccc2cc(NC(=O)OCCNC(=O)CCNC(=O)[C@H](CC(C)C)NC(=O)C(C)(C)NC(=O)C(C)(C)NC(=O)[C@H](CC(C)C)NC(=O)CCNC(=O)C(C)(C)NC(=O)[C@H](CC(C)C)NC(=O)CCNC(=O)[C@@](C)(CC)NC(=O)[C@H](C)NC(=O)CCNC(=O)C(C)(C)NC(=O)[C@H](C)NC(=O)[C@@H]3CCCN3C(=O)[C@@](C)(CC)NC(=O)[C@H](Cc3ccccc3)NC(=O)C3CCCN3C(=O)C(C)(C)NC(=O)C3CCCN3C(=O)C(C)(C)NC(C)=O)c(=O)oc2c1 (stereo partly drawn) | -89.4% (active)
16 | CCCCCCCCCCCCCC[n+]1cccc(C(N)=O)c1 | 24.3% (inactive)
17 | CCOC(CNC(=O)c1cccc([N+](=O)[O-])c1)OCC | 83.2% (inactive)
18 | COc1ccc(/C=C/C=C\C(=O)c2ccc(-n3ccnc3)cc2)cc1 | 93.1% (inactive)
19 | CCNc1cc2c(cc1Br)-c1ccccc1C2=O | 93.4% (inactive)

Row | SMILES | growth
20 | C[n+]1c(-c2ccccc2)c2cc(N)ccc2c2ccccc21 | 8.1% (active)
21 | C/C=C/C1OC23CCCCC2C(C#N)(C(=N)O3)C1(C#N)C#N (stereo not drawn) | 93.3% (inactive)
22 | Fc1cc2[nH]ncc2c2c3c(c(-c4cn[nH]c4)nc12)CCCC3 | -22.2% (active)
23 | CCOC(=O)c1nn(C2CCCCO2)c2ccc(NC(=O)CN3CCCC3)cc12 (stereo not drawn) | 91.3% (inactive)
24 | Nc1nnc(CSc2nnc3n(Cc4ccccc4)c(=O)c4c5c(sc4n23)CCCC5)s1 | 98.5% (inactive)
25 | O=S(=O)(NCc1ccccc1)c1ncnc2nc[nH]c12 | 92.7% (inactive)
26 | c1cc2ccc1CNCCN1CCNCc3ccc(cc3)Oc3ccc(cc3)CNCCN(CCNCc3ccc(cc3)O2)CCNCc2ccc(cc2)Oc2ccc(cc2)CNCC1 | 37.5% (inactive)
27 | CS(=O)(=O)c1cccnn1 | 108% (inactive)
28 | N=C(N)c1ccc(-c2ccc(-c3ccc(-c4cccs4)s3)s2)cc1F | 102% (inactive)
29 | CCCSc1nc(N)nc2nc[nH]c12 | 105% (inactive)
30 | C[C@H]1[C@H](C)CC[C@]2(C(=O)O)CC[C@]3(C)C(=CC[C@@H]4[C@@]5(C)C/C(=C/c6cccnc6)[C@H](O)C(C)(C)[C@@H]5CC[C@]43C)[C@H]12 | 0.776% [100 µM] (active)
31 | O=C1CC(c2ccccc2)Cc2nc3ccc(Br)cc3cc21 (stereo not drawn) | 69.2% (inactive)
32 | C1=C[C@H]2O[C@@H]1c1ccc3[nH]ccc3c12 | 91.6% (inactive)
33 | CCN(CC)c1ccc(/C=C/c2ccc3cc(C)ccc3[n+]2CC)cc1 | -19% (active)
34 | O=C(Nc1cc(F)cc2cccnc12)c1cnc(N2CCNCC2)cn1 | 88% (inactive)
35 | C=CCCC1(C)NC(=O)NC1=O (stereo not drawn) | 104% (inactive)
36 | CC(=O)Nc1ccc2nc3ccc(NC(C)=O)cc3[n+](-c3ccccc3)c2c1 | 94.5% (inactive)
37 | CCCCCN(CCCCC)CCCCCCCCN1CCCc2ccccc21 | 95.2% (inactive)
38 | O=C(O)c1cccc(CN2CCN(c3cc4c(cc3F)c(=O)c(C(=O)O)cn4C3CC3)CC2)c1O | 97.7% (inactive)
